# About 79,000 compounds went through this panel and 15% of them were active in at least one assay; those are over-represented in the sample as a whole. Calls of active or inactive are those of the source. Cut-off read from the data, not from the text of the source: active = growth inhibition above about 70%; inactive = the rest. Residues, ends and D or L forms follow the SMILES beside them. *: point of attachment. Fmoc = O=C(OCC1c2ccccc2-c2ccccc21)*; Boc = CC(C)(C)OC(=O)*
# Assay: NCI Yeast Anticancer Drug Screen. Data for the wt1 strain (AID 149);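 note: 0% = growth of vehicle-treated wt1 cultures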
# Conditions: S. cerevisiae wt1 strain (SPY 50644) growth inhibition; at 11.0 µM; active compounds read high
# Summary of the method: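 Vehicle-normalised growth inhibition; strain wt1; compound exposure.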
row,SMILES,growth inhibition
1,CC(C)OP(=O)(OC(C)C)/C(Cl)=N/Nc1ccc([N+](=O)[O-])cc1,19% (inactive)
2,CCCCCCNCCCNc1c2cc(OC)ccc2nc2cccc([N+](=O)[O-])c12,9% (inactive)
3,CN(C)CCNCCCNc1c2ccccc2nc2cccc([N+](=O)[O-])c12,11% (inactive)
4,O=[N+]([O-])c1ccc(/C=C\c2ccc3c(c2)OCO3)c([N+](=O)[O-])c1,2% (inactive)
5,O=C1c2ccccc2N2OC3(N4CCCC4)CCCCC3C12c1ccccc1 (configuration not stated),16% (inactive)
6,CC(C)OC(=O)NNc1cc(Cl)ccc1Cl,29% (inactive)
7,Cc1oc2ccccc2c(=O)c1Cn1nnc2ccccc21,-2% (inactive)
8,CC1(C)OC(=O)C(=Cc2ccc([N+](=O)[O-])s2)C(=O)O1,-14% (inactive)
9,OC(Cc1cccc2ccccc12)CN1CCC(c2ccccc2)CC1 (configuration not stated),34% (inactive)
10,C1=CCN([B-](c2ccccc2)[C+]2CCCCC2)C=C1,1% (inactive)
11,CCCNC(=O)OCc1c(COC(=O)NCCC)c(-c2ccc(Cl)c(Cl)c2)n2c1CCC2,-35% (inactive)
12,CC1(C)CC(=O)C(C(=O)Nc2cccs2)=C(O)C1,23% (inactive)
13,O=C(NO)c1coc2ccccc2c1=O,-3% (inactive)
14,COc1ccc(C(C)c2cc3c(cc2OCC(C)=O)OCO3)cc1 (configuration not stated),-5% (inactive)
15,CCS(=O)(=O)Nc1ccc(Nc2c3ccccc3nc3ccccc23)c(OC)c1,-38% (inactive)
16,CC1=NN(C(=O)c2ccccc2O)C(=O)/C1=C/c1ccco1,70% (active)
17,O=C1C=C(Br)C(=O)c2ccccc21,73% (active)
18,C[N+](C)([O-])CCCNc1c2ccccc2nc2cccc([N+](=O)[O-])c12,24% (inactive)
19,Cc1cccc2c(NCCCN(C)C)c3c([N+](=O)[O-])ccc(C)c3nc12,39% (inactive)
20,OC1(c2ccccc2)C2CC=CC2C1(c1ccccc1)c1ccccc1 (configuration not stated),-8% (inactive)
21,C[n+]1c(-c2ccc(/C=N/NC(=O)c3ccc(C(=O)N/N=C/c4ccc(-c5cn6ccccc6[n+]5C)cc4)cc3)cc2)cn2ccccc21,26% (inactive)
22,CCN(CC)CCC(=O)Nc1ccc2sc3ccccc3c(=O)c2n1,1% (inactive)
23,O=[N+]([O-])c1ccc2nc(=S)[nH]n2c1,-7% (inactive)
24,O=C(c1ccccc1)[C@H]1Nc2ccc(Cl)cc2[C@H]2OCCC[C@@H]12,-2% (inactive)
25,COc1cc([N+](=O)[O-])c2ncccc2c1Br,5% (inactive)
26,O=S(=O)(c1cccc(C(F)(F)F)c1)N1c2ccccc2-n2cccc2C1c1cccnc1 (configuration not stated),55% (inactive)
27,CC(C)(C)OC(=O)NCCCCC(NC(=O)C(Cc1c[nH]c2ccccc12)NC(=O)OCC1c2ccccc2-c2ccccc21)C(=O)O (configuration not stated) (Fmoc-Trp-Lys(Boc)-OH; configuration not given here),-3% (inactive)
